# Data as given in PubChem BioAssay (NCATS).
# Inconclusive results are not listed. Where a call stands in place of a potency, no number is given. Calls of active or inactive are those of the source. The call rests on the fitted dose curve; in most records, active means well fitted inhibition curve with a large enough effect; inconclusive means small, poorly fitted or top-dose-only effect; inactive means flat fitted curve, though single readings scatter. Non-standard residues stand in square brackets, D forms with d. Residues, ends and D or L forms follow the SMILES beside them. *: point of attachment. Nva = CCC[C@H](N)C(=O)O; Cbz = O=C(OCc1ccccc1)*
# Biological target: Glutathione peroxidase 1 (Homo sapiens) (UniProt P07203)
# Experiment: Primary qHTS Assay for Inhibitors of Recombinant Selenoprotein Glutathione Peroxidase 1 (GPX1) (AID 1845191); further: nearly all actives have a fitted effect of over 65% in size
# Conditions: recombinant GPX1, GR-coupled NADPH fluorescence, 15 min; series mostly up to 48.8 µM; activity, negative = inhibition: at the top concentration
# How it was run: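 Recombinant GPX1 (10 nM final) was preincubated with compound for 30 min at room temperature, then reacted with 1 mM GSH, 0.5 mM CHP, 0.5 mM NADPH and 100 nM glutathione reductase; NADPH fluorescence (340/450 nm) was read at 0 and 15 min.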
# Glutathione peroxidase 1 (Homo sapiens), sequence (P07203 whole entry, looked up): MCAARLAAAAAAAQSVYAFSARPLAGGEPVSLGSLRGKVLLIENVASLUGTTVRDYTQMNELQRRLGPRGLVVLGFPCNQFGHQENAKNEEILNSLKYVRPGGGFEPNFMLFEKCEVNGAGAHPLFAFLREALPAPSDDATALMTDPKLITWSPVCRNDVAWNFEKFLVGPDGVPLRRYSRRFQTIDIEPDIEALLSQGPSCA
SMILES,Potency,outcome,"activity, negative = inhibition"
Cc1ccc(-n2[nH]c(C)c(N=Nc3cccc(-c4cccc(C(=O)O)c4)c3O)c2=O)cc1C,inactive,,
COc1cccc2c1C(=O)c1c(O)c3c(c(O)c1C2=O)C[C@@](O)(C(=O)CO)C[C@@H]3O[C@H]1C[C@H](N)[C@@H](O)[C@H](C)O1,,inactive,
CN(C)CC(=O)N1CCC(c2ccc(NC(=O)c3ncc(C#N)[nH]3)c(C3=CCCCC3)c2)CC1,inactive,,
CS(=O)(=O)N1CCc2c(-c3cnc(N)nc3)nc(N3CCOCC3)nc21,inactive,,
C[C@@H](NCc1cc2ccccc2[nH]1)c1cccc2ccccc12,,inactive,
COc1cc(C)c(Sc2cnc(NC(=O)c3ccc(CNC(C)C(C)(C)C)cc3)s2)cc1C(=O)N1CCN(C(C)=O)CC1 (centres undefined),,,-15.5% (inactive)
Oc1ccc(-c2ccc(-c3cc(Nc4cccc(CNC5CC5)c4)n[nH]3)cc2)c(O)c1,,inactive,
CCCCCCCCCCCCc1ccc(S(=O)(=O)Nc2nncs2)cc1,,inactive,
CCC[C@@H](C=O)NC(=O)[C@H](CC(C)C)NC(=O)[C@H](CC(C)C)NC(=O)OCc1ccccc1 (Cbz-Leu-Leu-[Nva]-aldehyde),,,-0.267% (inactive)
C[C@@H](Cc1cc2c(c(C(N)=O)c1)N(CCCO)CC2)NCCOc1ccccc1OCC(F)(F)F,,,-1.18% (inactive)
O=C(Nc1ccc(Oc2ccnc3[nH]ccc23)c(F)c1)c1cccn(-c2ccc(F)cc2)c1=O,,inactive,
CCc1nc(-c2cccc(C)c2)c(-c2ccnc(NC(=O)c3ccccc3)c2)s1,,inactive,
COC[C@H](NC(=O)c1cnc(C)s1)C(=O)N[C@@H](COC)C(=O)N[C@@H](Cc1ccccc1)C(=O)[C@@]1(C)CO1,,,-21.2% (inactive)
C=C[C@@H]1CN2CCC1C[C@H]2[C@H](O)c1ccnc2ccc(OC)cc12 (some centres undefined),,inactive,
CCc1ccc(C(=O)Nc2cc(CN3CCN(C)CC3)cc(C(F)(F)F)c2)cc1C#Cc1cnc2ccnn2c1,inactive,,
O=C(CN1C(=O)C2(CCCC2)NC[C@H]1c1cc(F)cc(F)c1)Nc1ccc2c(c1)C[C@@]1(C2)C(=O)Nc2ncccc21,,inactive,
NC1=N[C@H]2[C@H](CS[C@H]2CCCCC(=O)O)N1,,inactive [at 27.7 µM],
C#Cc1cccc(Nc2ncnc3cc(OCCOC)c(OCCO)cc23)c1,,inactive,
O=C(c1ccc(F)cc1)N1CCC[C@H](c2nc(-c3ccc(F)cc3)no2)C1,inactive,,
